# From PubChem BioAssay (NCI)
# Compounds without any hit were thinned out: in the full panel of roughly 83,000, 20% have a hit.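 Negative percent growth values reflect cell death: -40 means 40% of the cells present at the start died, and -100 means all died.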 Unmarked numbers belong to inactive results. Activity calls are given as the source filed them. How the source made its calls: active means growth percent below 10; inactive means the rest.
# Key:
# Assay in all cases: NCI-60 one-dose screen, 48 h (100 = growth as untreated, 0 = no growth, -100 = all killed)
# SR leukemia = conditions: 10 µM unless noted
# RPMI-8226 leukemia = conditions: 10 µM
# OVCAR-8 ovarian = conditions: 10 µM unless noted
# OVCAR-5 ovarian = conditions: 10 µM unless noted
# OVCAR-4 ovarian = conditions: 10 µM unless noted
# SK-OV-3 ovarian = conditions: 10 µM
# IGROV1 ovarian = conditions: 10 µM unless noted
# OVCAR-3 ovarian = conditions: 10 µM unless noted
# HS 578T breast = conditions: 10 µM unless noted
# NCI/ADR-RES ovarian = conditions: 10 µM unless noted
# T-47D breast = conditions: 10 µM
# BT-549 breast = conditions: 10 µM unless noted
# MDA-MB-435 melanoma = conditions: 10 µM unless noted
# SW-620 colon = conditions: 10 µM unless noted
# MCF7 breast = conditions: 10 µM unless noted
# HCT-116 colon = conditions: 10 µM unless noted
# HCC-2998 colon = conditions: 10 µM unless noted
# KM12 colon = conditions: 10 µM unless noted
Structure (SMILES),growth (SR leukemia),growth (RPMI-8226 leukemia),growth (OVCAR-8 ovarian),growth (OVCAR-5 ovarian),growth (OVCAR-4 ovarian),growth (SK-OV-3 ovarian),growth (IGROV1 ovarian),growth (OVCAR-3 ovarian),growth (HS 578T breast),growth (NCI/ADR-RES ovarian),growth (T-47D breast),growth (BT-549 breast),growth (MDA-MB-435 melanoma),growth (SW-620 colon),growth (MCF7 breast),growth (HCT-116 colon),growth (HCC-2998 colon),growth (KM12 colon)
Cc1nn(-c2ccccc2)c2nc3nc4c(c(N)c3c(-c3ccc(Cl)cc3)c12)CCCC4,-15.3% (active),93%,92.6%,96.3%,109%,101%,104%,114%,105%,106%,108%,113%,97%,79.5%,97.8%,80.2%,113%,105%
O=C1NC(=O)C(CSc2ccccc2)(c2ccccc2)N1 (stereo not drawn),89.9%,100%,99.3%,107%,111%,101%,80.4%,124%,106%,99.9%,93.4%,100%,112%,106%,101%,102%,96.4%,113%
COc1ccc2c(c1)c(=O)oc1c(C)c(OCC(C)=O)ccc12,116%,92.6%,96.3%,86.9%,93.6%,110%,111%,109%,33.6%,97.6%,104%,102%,89.4%,101%,101%,104%,98.1%,96.6%
Clc1nc(-c2ccccn2)nc2sc3c(c12)CCCCCC3,66.3%,95.5%,87.1%,108%,85.7%,105%,89.8%,108%,91.3%,89.3%,42.2%,85.1%,91.4%,102%,54%,84.5%,63.4%,91.6%
COC(=O)/C=C1/CCC2C3CCC4=CC(=O)C(Br)CC4(C)C3C(=O)CC12C (stereo not drawn),33%,61.1%,63.1%,112%,67.8%,103%,25.1%,89.5%,86.7%,81.7%,54.8%,95.9%,76.3%,69.2%,42.3%,47.9%,62.1%,81.1%
CC(C)N1CCN(c2ccc(OC[C@H]3CO[C@](Cn4cncn4)(c4ccc(Cl)cc4Cl)O3)cc2)CC1,58.1%,88.7%,100%,85.1%,99.2%,94%,104%,102%,84%,88.1%,105%,84.4%,69.7%,98.4%,95%,77.7%,104%,95.4%
CN([N-]C(=O)CC(=O)[N-]N(C)C(=S)c1ccccc1)C(=S)c1ccccc1.[Cu+2],-17.7% (active),-13.7% (active),-39.1% (active),-53.4% (active),-98.4% (active),-99.1% (active),-93.2% (active),-85.7% (active),-12.3% (active),-3.82% (active),-52.7% (active),-73% (active),-83.9% (active),-67.4% (active),-48.3% (active),-12.4% (active),-94.2% (active),-74.8% (active)
O=C1CN2CCC1C/C2=C\c1ccnc2c(Cl)cccc12 (stereo not drawn),-24% (active),62.2%,99.4%,103%,93.6%,94.1%,95.3%,123%,219%,101%,93.6%,108%,101%,101%,45.7%,98.5%,102%,101%
CN1CCn2c(c(Sc3ccc(C(=O)NO)cc3)c3ccccc32)C1=O,0.516% (active),-19.9% (active),-46.5% (active),24.3%,14%,57.4%,-44.1% (active),-32.5% (active),49.3%,64.1%,14.6%,2.47% (active),-74.6% (active),-14.4% (active),27.1%,-39.3% (active),-37.8% (active),-51.4% (active)
Cc1nc2cc(Nc3nc(Nc4ccc(F)cc4)nc(N4CCN(C)CC4)n3)ccc2n1Cc1ccccc1,-21.6% (active),-40.2% (active),11.6%,42.9%,-7.19% (active),68.7%,24.6%,-35.6% (active),-19.4% (active),43.1%,-10.7% (active),-49.9% (active),0.19% (active),15.6%,17.9%,-16.3% (active),-14.8% (active),17%
CC1(C)N=C(N)N=C(N)N1c1cccc(OCCOc2cccc([N+](=O)[O-])c2)c1,15.9%,52.4%,105%,32%,81.3%,70%,29.7%,45.3%,82%,107%,83.1%,37.8%,17.8%,48.6%,29%,10.9%,47.6%,22.2%
OC[C@@H](O)[C@@H](O)CO,81.7%,118%,105%,102%,101%,116%,109%,106%,104%,99.6%,103%,101%,100%,98.4%,99.9%,102%,102%,105%
CCOC(=O)C1=C(C)N2C(=NC3=C(CCCC/C3=C\c3ccccc3)C2c2ccccc2)S1 (stereo not drawn),90.9%,96.2%,103%,94.8%,93.4%,88.5%,108%,107%,99.6%,101%,78.7%,99.1%,93.7%,101%,87.8%,96.3%,94.9%,97.3%
COc1cc(/C=C/c2cc(/C=C/c3ccc(O)c(OC)c3)n(-c3ccccc3)n2)ccc1O,-13.9% (active),-33.6% (active),-13.1% (active),-7.74% (active),4.49% (active),-53.1% (active),-21.2% (active),-46.9% (active),-13% (active),3.18% (active),-23.9% (active),-47.2% (active),-67.3% (active),-22.7% (active),-5.71% (active),-5.83% (active),5.82% (active),-28% (active)
Brc1ccccc1Nc1ccc2nnc(-c3ccncc3)n2n1,61.7%,91.1%,100%,101%,104%,102%,93.6%,103%,109%,99.8%,80.6%,107%,105%,102%,84.9%,94.9%,113%,94.1%
Brc1ccc(SCN(CSc2ccc(Br)cc2)Cc2ccccc2)cc1,34.6%,36.3%,74.4%,90.1%,75.5%,93.9%,35.6%,91.6%,88.1%,73.4%,84.7%,-15.2% (active),75.8%,102%,66.2%,57.8%,113%,43.2%
